The record followed here is PubChem BioAssay.

The structures appear in SMILES notation. Active and inactive are the calls of the source. Unless noted, how the calls were made is not given here.

A short description of test [1]: anti-His antibody binders, primary screen, artefact control for SMM control protein annotation, biochemical, small-molecule microarray, 635 nm fluorescence (AID 1128).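 Further: score merges feature fluorescence with signal-to-noise for each printed compound spot.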 The note with it: anti-His Alexa647 antibody binding, higher = more signal.
In test [2] the test system is Human papillomavirus type 1a E7 protein (residues 1-88). Nature of the test: HPV1a E7 small-molecule binders, primary screen, biochemical, small-molecule microarray, residues 1-88, 635 nm (AID 1129). Particulars: small-molecule microarray binding, fluorescence 635 nm; higher = more signal.
In test [3] the target is Focal adhesion kinase 1 (Homo sapiens) (UniProt Q05397). Briefly: small-molecule microarray binders of FAK, primary screen, biochemical, 635/667 nm fluorescence, BSA, DTT (AID 1130).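 Further: composite of spot emission at 667 nm and signal to noise over triplicate slides.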 Particulars: PTK2 binding, 635 nm fluorescence, higher = more signal.
Focal adhesion kinase 1 (Homo sapiens), sequence (Q05397 whole entry, looked up): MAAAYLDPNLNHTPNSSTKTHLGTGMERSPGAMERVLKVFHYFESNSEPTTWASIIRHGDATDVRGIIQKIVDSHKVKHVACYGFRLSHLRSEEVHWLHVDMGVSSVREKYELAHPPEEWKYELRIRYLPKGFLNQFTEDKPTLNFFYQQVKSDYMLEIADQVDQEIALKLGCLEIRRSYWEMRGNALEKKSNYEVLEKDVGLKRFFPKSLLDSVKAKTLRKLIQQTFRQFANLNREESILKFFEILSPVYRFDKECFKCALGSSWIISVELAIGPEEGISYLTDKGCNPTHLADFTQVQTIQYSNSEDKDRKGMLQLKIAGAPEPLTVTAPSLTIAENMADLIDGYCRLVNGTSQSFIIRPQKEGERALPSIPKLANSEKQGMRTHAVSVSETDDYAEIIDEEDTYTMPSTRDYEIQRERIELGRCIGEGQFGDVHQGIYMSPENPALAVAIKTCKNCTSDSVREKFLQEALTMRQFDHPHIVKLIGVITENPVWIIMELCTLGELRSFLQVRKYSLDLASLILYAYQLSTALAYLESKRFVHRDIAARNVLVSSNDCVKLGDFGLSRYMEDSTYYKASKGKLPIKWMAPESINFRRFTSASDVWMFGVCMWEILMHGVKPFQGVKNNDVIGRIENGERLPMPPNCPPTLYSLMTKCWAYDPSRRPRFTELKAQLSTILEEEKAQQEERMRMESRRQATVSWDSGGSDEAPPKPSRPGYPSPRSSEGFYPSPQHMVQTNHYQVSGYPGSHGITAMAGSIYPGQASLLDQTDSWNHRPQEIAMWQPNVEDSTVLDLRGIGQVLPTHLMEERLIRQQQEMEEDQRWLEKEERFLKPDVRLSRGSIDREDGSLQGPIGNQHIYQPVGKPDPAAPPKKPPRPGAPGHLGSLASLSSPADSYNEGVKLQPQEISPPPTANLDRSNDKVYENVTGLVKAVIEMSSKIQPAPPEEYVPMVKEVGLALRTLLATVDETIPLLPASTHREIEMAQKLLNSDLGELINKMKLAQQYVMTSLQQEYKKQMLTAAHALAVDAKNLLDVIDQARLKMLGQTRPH
The subject of test [4] is Fibrinogen (Alexa647-labelled). Nature of the test: fibrinogen binders on compound microarrays, profiling panel, artefact control for SMM control-protein annotation, biochemical, small-molecule microarray, 635/667 nm fluorescence (AID 1131).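 Further: z-score merges 667 nm fluorescence with per-spot signal-to-noise over triplicate slides.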 The note with it: fibrinogen-A647 binding fluorescence, higher = more signal.
Test [5] concerns the target Follistatin (Homo sapiens) (UniProt P19883). Briefly: follistatin binders on small-molecule microarrays, primary screen, biochemical, small-molecule microarray, 635/667 nm fluorescence (AID 1132). The note with it: FST binding, 635 nm fluorescence, higher = more signal.
Test [6] concerns the target Fibroblast growth factor 2 (Homo sapiens) (UniProt P09038). Nature of the test: FGF2 binders on small-molecule microarrays, primary screen, biochemical, small-molecule microarray, 635/667 nm fluorescence (AID 1133). Particulars: small-molecule microarray binding, FGF2, fluorescence 635/667; higher = more signal.
Test [7] in a line: mitochondrial membrane potential change in A549 cells, profiling panel, cell-based, JC-1 fluorescence, basal, 24 h, 100 nL (AID 1138).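 Further: A549 lung adenocarcinoma cells under basal conditions with no added stimulus; test concentration not given here.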 Particulars: higher = more signal.
The next test deals with Lefty1. Briefly: Lefty1 binders on small-molecule microarrays, primary screen, biochemical, small-molecule microarray, 635/667 nm fluorescence (AID 1139). Particulars: small-molecule microarray binding, fluorescence 635/667; higher = more signal.
Test [8] concerns wheat germ agglutinin (Triticum aestivum), Alexa647-labelled. Briefly: wheat germ agglutinin binders on compound microarrays, profiling panel, artefact control for SMM control-protein annotation, biochemical, small-molecule microarray, 635/667 nm fluorescence (AID 1140).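 Further: score merges 667 nm feature emission with signal to noise over triplicate slides.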 Particulars: WGA-A647 binding, 635 nm fluorescence, higher = more signal.
Test [9] deals with Luciferin 4-monooxygenase (Photinus pyralis) (UniProt P08659). Briefly: firefly luciferase enzyme inhibitors, primary screen, biochemical, luminescence, purified enzyme, 2006 set (AID 1141).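 Further: cell-free assay with purified firefly luciferase at 100 ng per well in PBS; test concentration not given here.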 Particulars: SteadyGlo luminescence, 30 min, higher = more signal, called active from +8 up or from −8 down.
Luciferin 4-monooxygenase (Photinus pyralis), sequence (P08659 whole entry, looked up): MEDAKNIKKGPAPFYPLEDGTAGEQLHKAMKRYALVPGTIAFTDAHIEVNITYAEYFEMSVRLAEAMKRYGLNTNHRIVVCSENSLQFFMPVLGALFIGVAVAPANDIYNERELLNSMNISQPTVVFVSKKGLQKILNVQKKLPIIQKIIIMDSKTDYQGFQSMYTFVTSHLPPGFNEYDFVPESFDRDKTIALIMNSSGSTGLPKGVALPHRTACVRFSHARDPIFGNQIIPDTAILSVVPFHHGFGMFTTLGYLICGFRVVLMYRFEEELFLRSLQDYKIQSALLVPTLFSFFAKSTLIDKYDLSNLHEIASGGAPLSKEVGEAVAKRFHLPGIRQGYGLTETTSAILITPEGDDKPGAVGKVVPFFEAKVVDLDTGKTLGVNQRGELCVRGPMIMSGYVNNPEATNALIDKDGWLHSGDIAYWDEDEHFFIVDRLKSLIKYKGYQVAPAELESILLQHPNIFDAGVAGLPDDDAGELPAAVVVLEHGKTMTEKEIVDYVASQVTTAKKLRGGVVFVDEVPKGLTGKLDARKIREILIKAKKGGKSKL
The test system of test [10] is Wnt5a (protein binding on small-molecule microarray). Briefly: Wnt5a binders on small-molecule microarray, primary screen, biophysical, 635/667 nm fluorescence (AID 1142).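 Further: fluorescence read at 667 nm with signal to noise per printed feature.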 Particulars: 635 nm fluorescence, higher = more signal.
Test [11] can be described thus: cell viability in Huh7 cells, primary screen, cytotoxicity control for HCV replication inhibitor project, CellTiter-Glo luminescence, basal, 48 h (AID 1143).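 Further: Huh7 hepatoma cells carrying a hepatitis C replication reporter with no stimulus; test concentration not given here.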 The note with it: Huh7 HCV replicon, higher = more signal, called active from +8 up or from −8 down.
Test [12] in a line: P. aeruginosa biofilm formation inhibitors, primary screen, PAO1 strain, BacTiter-Glo luminescence, LB-PBS (AID 1144). Particulars: 12 h, higher = more signal.
Test [13] is described as follows: CREB reporter modulators without forskolin, primary screen, cell-based, PC12, CRE-LacZ reporter, unstimulated (AID 1145). The note with it: no forskolin, luminescence, 4.5 h, higher = more signal, called active from +8 up or from −8 down.
A short description of test [14]: CREB reporter modulators under forskolin, primary screen, cell-based, PC12, CRE-LacZ reporter, forskolin-stimulated (AID 1146).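 Further: PC12 cells with 6xCRE LacZ reporter stimulated by forskolin 10 µM; beta-galactosidase reporter signal reflecting CREB driven transcription.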 Particulars: luminescence, 4.5 h, higher = more signal, called active from +8 up or from −8 down.
For test [15], the target named is Streptavidin (Streptomyces avidinii) (UniProt P22629). Nature of the test: streptavidin binders on small-molecule microarray, primary screen, artefact control for SMM compound annotation, biophysical, 635/667 nm fluorescence (AID 1147).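 Further: signal reflects streptavidin binding to arrayed compounds as a control protein.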 Particulars: streptavidin binding, higher = more signal.
Streptavidin (Streptomyces avidinii), sequence (P22629 whole entry, looked up): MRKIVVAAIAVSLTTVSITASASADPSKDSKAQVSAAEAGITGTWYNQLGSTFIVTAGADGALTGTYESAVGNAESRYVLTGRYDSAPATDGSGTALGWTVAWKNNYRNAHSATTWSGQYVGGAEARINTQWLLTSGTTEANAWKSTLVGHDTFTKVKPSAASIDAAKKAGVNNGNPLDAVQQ
A short description of test [16]: small-molecule binders of probe aInhba, primary screen, biochemical, small-molecule microarray, 635/667 nm fluorescence (AID 1148).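 Further: score merges 667nm spot fluorescence with signal-to-noise for antibody binding to printed compounds.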 The note with it: higher = more signal.
In test [17] the target is Torsin-1A (Homo sapiens) (UniProt O14656). Nature of the test: torsin A binders from cell lysate, primary screen, small-molecule microarray, wild-type, 635/667 nm (AID 1149). The note with it: COS7 hTOR1A-WT lysate, 635 nm fluorescence, higher = more signal.
Torsin-1A (Homo sapiens), sequence (O14656 whole entry, looked up): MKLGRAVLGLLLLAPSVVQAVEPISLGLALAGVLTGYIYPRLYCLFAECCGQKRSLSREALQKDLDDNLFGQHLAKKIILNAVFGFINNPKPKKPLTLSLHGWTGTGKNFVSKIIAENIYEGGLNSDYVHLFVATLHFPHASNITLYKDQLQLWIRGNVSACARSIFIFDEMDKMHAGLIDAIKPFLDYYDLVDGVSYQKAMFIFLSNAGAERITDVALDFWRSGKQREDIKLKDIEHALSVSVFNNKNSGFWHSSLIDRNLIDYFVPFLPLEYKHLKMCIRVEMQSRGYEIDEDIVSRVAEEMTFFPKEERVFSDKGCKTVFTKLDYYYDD
For test [18] the target is unchanged. Briefly: small-molecule binders of mutant TOR1A in lysate, primary screen, cell lysate, small-molecule microarray, COS7 lysate, 635/667 nm fluorescence (AID 1150).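 Further: score pools 667 nm emission and signal to noise measuring lysate protein binding.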 Particulars: COS7 hTOR1A mutant lysate, 635 nm fluorescence, higher = more signal.
The subject of test [19] is Sonic hedgehog protein (Shh). Nature of the test: small-molecule binders of Shh protein, primary screen, biochemical, small-molecule microarray, 635/667 nm fluorescence (AID 1151).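 Further: Shh protein binding to compounds spotted on small-molecule microarray slides; score combines spot fluorescence intensity with signal-to-noise across triplicate slides.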 Particulars: small-molecule microarray binding, 635 nm fluorescence; higher = more signal.

Follistatin (Homo sapiens), sequence (P19883 whole entry, looked up): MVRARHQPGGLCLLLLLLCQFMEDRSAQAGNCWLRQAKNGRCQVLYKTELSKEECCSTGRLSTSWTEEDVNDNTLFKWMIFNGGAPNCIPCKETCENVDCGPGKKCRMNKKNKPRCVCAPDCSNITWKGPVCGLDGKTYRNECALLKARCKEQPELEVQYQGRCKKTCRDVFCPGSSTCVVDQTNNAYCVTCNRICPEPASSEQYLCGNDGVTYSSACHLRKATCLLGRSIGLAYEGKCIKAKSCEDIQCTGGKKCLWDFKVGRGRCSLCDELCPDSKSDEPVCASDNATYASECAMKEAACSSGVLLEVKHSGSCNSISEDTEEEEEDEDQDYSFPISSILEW
Fibroblast growth factor 2 (Homo sapiens), sequence (P09038 whole entry, looked up): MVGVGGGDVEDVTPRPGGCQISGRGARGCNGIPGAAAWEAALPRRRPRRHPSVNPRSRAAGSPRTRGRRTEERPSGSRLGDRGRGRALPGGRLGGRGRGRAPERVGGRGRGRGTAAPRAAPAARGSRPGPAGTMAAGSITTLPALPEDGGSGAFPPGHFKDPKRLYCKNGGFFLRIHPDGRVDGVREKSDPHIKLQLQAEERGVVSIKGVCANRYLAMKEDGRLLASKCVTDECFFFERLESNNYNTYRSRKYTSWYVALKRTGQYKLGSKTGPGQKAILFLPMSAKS

With `CC(C)(C)OC(=O)CC[C@]1(C(=O)O)COC(c2ccc(OCCCO)cc2)=N1`, the composite z-score was 0.541 in test [1]; -0.173 in test [2]; -0.108 in [3]; 0.68 in test [4]; -0.747 in test [5]; -1.23 in [6]. In addition, the composite z-score was -0.552 with Lefty1; 0.62 in test [8]; -0.0943 in test [10]; 0.142 in test [15]; -0.0589 in test [16]; 0.676 with Torsin-1A (Homo sapiens) [17]. In addition, the composite z-score is 1.08 in the test with Torsin-1A (Homo sapiens) [18] and -2.07 in [19]. Further, the z-score in [7] is 0.352; in test [9], -0.306 (inactive); in test [11] it was 0.61 (inactive); in test [12], 0.178 (inactive); in test [13] it was 0.694 (inactive); in test [14], 0.506 (inactive).

`CC(C)[Si](C#C[Si](C(C)C)(C(C)C)C(C)C)(O[C@H](C)c1cn(Cc2cccc(Cl)c2)nn1)C(C)C`: the composite z-score in [1] was 0.604; in test [2], 1.11; in test [3] it was 0.586; in test [4], 0.715; in test [5], 0.396; in [6], 0.67. Moreover, the composite z-score in the test with Lefty1 was 0.714; in test [8], 1.17; in [10], -0.0078; in [15] it was 0.534; in [16], -0.101; with Torsin-1A (Homo sapiens) [17] it was 0.781. Moreover, the results for the composite z-score (in the test with Torsin-1A (Homo sapiens) [18]; in [19]) were 0.262 and 0.632, respectively. For the same molecule, the z-score in test [7] is 2.01; in test [9], -1.11 (inactive); in test [11], -0.219 (inactive); in test [12] it was -1.25 (inactive); in test [13], -0.71 (inactive); in test [14] it was -0.399 (inactive).

`[N-]=[N+]=NCc1ccccc1C[C@@]1(C(=O)NCCN2CCOCC2)N=C(c2ccc(OCCCO)cc2)O[C@@H]1c1ccccc1CN=[N+]=[N-]`: the composite z-score came out at 2.12 in test [1]; 1.21 in test [2]; 0.366 in [3]; 0.973 in test [4]; 1.45 in [5]; 0.672 in test [6]. Moreover, the composite z-score in the test on Lefty1 is 0.785; in test [8] it was 0.59; in test [10] it was 0.784; in [15] it was 0.697; in [16] it was 0.196; with Torsin-1A (Homo sapiens) [17], -0.0348. The composite z-score is 0.472 with Torsin-1A (Homo sapiens) [18] and 0.619 in test [19]. For the same molecule, the z-score in test [7] is 1.08; in test [9] it was -1.36 (inactive); in test [11], -2.99 (inactive); in [12], 0.497 (inactive); in test [13], -0.641 (inactive); in test [14], -0.781 (inactive).

With `CCCC=C(CCC)[C@@H](NC(=O)Cc1ccccc1)c1ccc(C(=O)OC)cc1`, the composite z-score was 1.2 in [1]; 0.821 in test [2]; 0.563 in [3]; 0.714 in [4]; 0.28 in [5]; 0.0515 in [6]. Also, the composite z-score with Lefty1 is -0.365; in test [8] it was 1.03; in test [10], 0.372; in test [15], 1.68; in test [16], 0.376; with Torsin-1A (Homo sapiens) [17] it was -0.0377. For the same molecule, the composite z-score was -0.414 with Torsin-1A (Homo sapiens) [18] and -0.284 in test [19]. For the same molecule, the z-score was -0.298 in test [7]; 1.54 (inactive) in test [9]; -2.2 (inactive) in [11]; 0.354 (inactive) in [12]; 0.0041 (inactive) in test [13]; 0.545 (inactive) in test [14].

On to `COc1ccc([Si](C)(C)[C@H]2[C@H](CCn3cc(CCO)nn3)O[C@@]3(C(=O)N(Cc4cccc(N5C(=O)c6cccc7cccc5c67)c4)c4ccccc43)[C@@H]2C)cc1`, for which the composite z-score in test [1] was determined as 0.246; in test [2], 1.05; in test [3] it was 0.124; in test [4], 0.497; in [5], 0.958; in test [6] it was 0.691. Moreover, the composite z-score in the test on Lefty1 is 1.21; in test [8] it was 0.878; in test [10], 0.16; in test [15], 0.99; in test [16], -0.018; in the test with Torsin-1A (Homo sapiens) [17], 1.33. Also, the values for the composite z-score (in the test with Torsin-1A (Homo sapiens) [18]; in test [19]) were 1.22 and 1.37, respectively. Further, the z-score was -0.338 in test [7]; -1.54 (inactive) in test [9]; -7.3 (inactive) in test [11]; -1.11 (inactive) in test [12]; 11 (active) in [13]; -1.3 (inactive) in test [14].
